Only some compounds are listed: those with a hit (about 2.9% of all), similar ones and a draw of the others.
esBAF inh – SWI/SNF esBAF complex inhibition. actives 2% (n = 350,000). mouse ES cells, Bmi1-luciferase knock-in reporter, 24 h; 100% = twice the neutral-well signal. reporter increase, % at 12.5 µM. AID 602393; in the data active = activation above about 40%; inconclusive = no clear call, values can overlap the other calls;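 note: a rise in the Bmi1 reporter signal indicates esBAF inhibition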
Vif inh – HIV Vif inhibition; HEK293T cells, Vif self-association by quenched fluorescence, imaging, 24 h; inhibition, % at 7.49 µM; actives 0.35% (n = 340,000); in the data active = inhibition above about 50%, passing the limit was not always enough; inconclusive = no clear call, values can overlap the other calls; inactive = below about 31%
MITF act – activators of MITF-driven TRPM1 promoter activity in SK-MEL-5 cells; SK-MEL-5 TRPM1-promoter luciferase, 24 h; % of positive control, neutral wells = 0; activation, % at 12.5 µM; actives 0.75% (n = 300,000); AID 588334;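 active = mean activation of at least 80% with every replicate also reaching 80%; inconclusive = mean reaches 80% but some replicate falls short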
PvdQ acylase – P. aeruginosa PvdQ acylase inhibition | purified PvdQ acylase, fluorescence plate reader | inhibition, % at 10 µM | actives 0.063% (n = 340,000); in the data active = inhibition above about 30%, passing the limit was not always enough; inconclusive = no clear call, values can overlap the other calls
Glyco luc inh – blocks N-linked glycosylation in D54 reporter cells; D54 ERlucT glycosylation luciferase reporter, 24 h; percent of 100 nM tunicamycin response; reporter increase, % at 12.5 µM; actives 0.23% (n = 360,000);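 active = mean luciferase reporter signal, scaled so untreated is 0 and the glycosylation-blocking control 100, at or above a set limit in every replicate; inconclusive = mean reaches the limit but not every replicate does; inactive = mean below the limit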;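 note: luciferase carries N-glycosylation sites so blocking glycosylation raises the light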
Wnt bcat act – activators of Wnt/beta-catenin signaling; Wnt/beta-catenin reporter cell assay, activator, plate reader; activation, % at 9.35 µM; actives 1.2% (n = 300,000); AID 743398; in the data active = activation above about 30%, passing the limit was not always enough; inconclusive = no clear call, values can overlap the other calls
Ring1 derepress – esBAF inhibition confirmed by Ring1 de-repression | 550 tested, under 10 active | fold change at 33 µM | shares compounds with esBAF inh | AID 743176 | mouse ESC E14, Ring1 mRNA RT-qPCR fold change;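 active = Ring1 gene expression raised more than 2-fold over untreated cells in both replicates at either tested dose; inconclusive = only one replicate above 2-fold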;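 note: Ring1 transcript normalised to actin housekeeping signal by TaqMan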
Fgf4 repress – esBAF inhibition confirmed by Fgf4 repression | shares compounds with esBAF inh | mouse ESC E14, Fgf4 mRNA qPCR fold change; hits give low values | Fgf4 expression fold change at 33 µM | actives 4% (n = 550);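 active = Fgf4 expression under 0.8 fold of control in both repeat measurements at one or both tested doses; inconclusive = under 0.8 fold in just a single repeat measurement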;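 note: Fgf4 transcript normalised to actin in duplex TaqMan qPCR; cells exposed to compound for 24 h before lysis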
esBAF Bmi1 qPCR – de-represses Bmi1 in mouse ESCs, confirming esBAF inhibition; shares compounds with esBAF inh; mouse ESE14 ES cells, Bmi1 mRNA qPCR fold; hits give high values; 550 tested, under 10 active; fold change at 33 µM; AID 743180;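 active = Bmi1 expression fold change above 6 at either tested concentration, seen in replicate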;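 note: higher fold means more Bmi1 de-repression and stronger esBAF inhibition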
A549 cytotox – cytotoxicity in A549 cells. shares compounds with esBAF inh. plate reader. cell viability change % (negative = cytotoxic), % at 25 µM, hits read low. 550 tested, under 10 active. AID 743188; call rule not given here
HepG2 tox SP – cytotoxicity in HepG2 cells. plate reader; hits give low values. shares compounds with esBAF inh. activity change, negative = inhibition, % at 25 µM. actives 4% (n = 550); in the data active = activity change below about -50%
HEK293 cytotox SP – HEK293 cell cytotoxicity at single point | shares compounds with esBAF inh | plate reader | activity change, negative = inhibition, % at 25 µM, hits read low | actives 3% (n = 550) | AID 743190; in the data active = activity change below about -38%, passing the limit was not always enough
Hits are given with their value.

How did COc1ccc(NC(=O)c2cc(F)cc(F)c2)cc1Cl do in these assays?
esBAF inh: 58; Vif inh: inactive; PvdQ acylase: inactive; Glyco luc inh: inactive; Wnt bcat act: 56; Ring1 derepress: inactive; Fgf4 repress: inactive; esBAF Bmi1 qPCR: inactive; A549 cytotox: inactive; HepG2 tox SP: inactive; HEK293 cytotox SP: inactive

Results for Cc1nc2ccccn2c1-c1nnco1 ?
esBAF inh: inactive; Vif inh: inactive; MITF act: inactive; PvdQ acylase: inactive; Glyco luc inh: inactive; Wnt bcat act: inactive

What do the screens show for `CCCNC(=O)Nc1ccc2c(c1)C(=O)N(C)C[C@@H](OC)[C@@H](C)CN(C(C)=O)[C@@H](C)CO2`?
esBAF inh: inactive

What do the screens show for `Cc1cc(-c2nnco2)c(C)n1-c1ccccc1`?
esBAF inh: 54; Vif inh: inactive; MITF act: inactive; PvdQ acylase: inactive; Glyco luc inh: inactive; Wnt bcat act: inactive; Ring1 derepress: inactive; Fgf4 repress: inactive; esBAF Bmi1 qPCR: inactive; A549 cytotox: inactive; HepG2 tox SP: inactive; HEK293 cytotox SP: inactive

What do the screens show for `Cc1ccc(S(=O)(=O)Nc2ccc3c(c2)C(=O)N([C@H](C)CO)C[C@@H](C)[C@H](CN(C)C(=O)NC(C)C)O3)cc1`?
esBAF inh: inactive

How did O=C(c1csc(Nc2ccccc2Cl)n1)N1CCCC1 do in these assays?
esBAF inh: 54; Vif inh: inactive; PvdQ acylase: inactive; Glyco luc inh: inactive; Ring1 derepress: inactive; Fgf4 repress: inactive; esBAF Bmi1 qPCR: inactive; A549 cytotox: inactive; HepG2 tox SP: inactive; HEK293 cytotox SP: inactive

How did CC(=O)Nc1ccc2nc(C)n(Cc3ccc(Cl)cc3)c(=O)c2c1 do in these assays?
esBAF inh: 55; Vif inh: inactive; PvdQ acylase: inactive; Glyco luc inh: inactive; Ring1 derepress: inactive; Fgf4 repress: inactive; esBAF Bmi1 qPCR: inactive; A549 cytotox: inactive; HepG2 tox SP: inactive; HEK293 cytotox SP: inactive

How did Cc1nc(-c2ccccc2)nc2[nH]ccc(=O)c12 do in these assays?
esBAF inh: 64; Vif inh: inactive; PvdQ acylase: inactive; Glyco luc inh: inactive; Wnt bcat act: inactive; Ring1 derepress: 2.2; Fgf4 repress: inconclusive; esBAF Bmi1 qPCR: inactive; A549 cytotox: inactive; HepG2 tox SP: inactive; HEK293 cytotox SP: inactive

Results for CCCCn1c(/C=N/Nc2nc3ccccc3[nH]2)nc2ccccc21 ?
Vif inh: inactive; MITF act: inactive; PvdQ acylase: inactive; Glyco luc inh: inactive; Wnt bcat act: inactive

How did Cn1c(-c2ncc(F)cc2F)cc2onc(-c3c(F)cccc3Cl)c2c1=O do in these assays?
esBAF inh: 91; Vif inh: inactive; MITF act: 87; PvdQ acylase: inactive; Glyco luc inh: inactive; Wnt bcat act: 40; Ring1 derepress: inactive; Fgf4 repress: inconclusive; esBAF Bmi1 qPCR: inactive; A549 cytotox: inactive; HepG2 tox SP: inactive; HEK293 cytotox SP: inactive

What do the screens show for `Cc1cccc(Nc2nc(-c3sc(C)nc3C)cs2)c1`?
esBAF inh: 69; Vif inh: inactive; PvdQ acylase: inactive; Glyco luc inh: inactive; Wnt bcat act: inactive; Ring1 derepress: inactive; Fgf4 repress: inactive; esBAF Bmi1 qPCR: inactive; A549 cytotox: inactive; HepG2 tox SP: inactive; HEK293 cytotox SP: inactive

How did C[C@H](CO)N1C[C@H](C)[C@@H](CN(C)C)Oc2ncc(C3=CCCC3)cc2C1=O do in these assays?
esBAF inh: inactive

Results for Cc1ccc2c(CN(C)Cc3cccc(F)c3)cc(=O)oc2c1 ?
esBAF inh: 90; Vif inh: inactive; MITF act: 88; PvdQ acylase: inactive; Glyco luc inh: inactive; Wnt bcat act: inactive; Ring1 derepress: inactive; Fgf4 repress: inconclusive; esBAF Bmi1 qPCR: inactive; A549 cytotox: inactive; HepG2 tox SP: inactive; HEK293 cytotox SP: inactive

How did Fc1ccccc1NC(=S)N1CCC(c2ccccc2)C1 (stereo not given) do in these assays?
esBAF inh: 82; Vif inh: inactive; MITF act: 109; PvdQ acylase: inactive; Glyco luc inh: inactive; Wnt bcat act: 48; Ring1 derepress: inactive; Fgf4 repress: inactive; esBAF Bmi1 qPCR: inactive; A549 cytotox: inactive; HepG2 tox SP: inactive; HEK293 cytotox SP: inactive

What do the screens show for `O=C(N/N=C/c1cccs1)c1cccc2cc[nH]c12`?
esBAF inh: 57; MITF act: inactive; PvdQ acylase: inactive; Glyco luc inh: inactive; Wnt bcat act: inactive; Ring1 derepress: inactive; Fgf4 repress: inactive; esBAF Bmi1 qPCR: inactive; A549 cytotox: inactive; HepG2 tox SP: inactive; HEK293 cytotox SP: inactive

How did COc1ccc(NC(=O)N(C)C[C@@H]2Oc3ccc(NS(=O)(=O)c4ccc(C)cc4)cc3C(=O)N([C@@H](C)CO)C[C@H]2C)cc1 do in these assays?
esBAF inh: inactive

What do the screens show for `CO[C@H]1CN(C)C(=O)c2ccc(NC(=O)c3ccc4c(c3)OCO4)cc2OC[C@H](C)N(CC2CC2)C[C@H]1C`?
esBAF inh: inactive

What do the screens show for `Cc1ccccc1-c1nc(-c2ccc(Br)o2)no1`?
esBAF inh: inactive; Vif inh: inactive; MITF act: inactive; PvdQ acylase: inactive; Glyco luc inh: inactive; Wnt bcat act: inconclusive

Results for COc1cccc(C(=O)N2C[C@@H]3[C@H](c4ccccc42)[C@@H](CO)N3C(=O)c2ccccc2)c1 ?
esBAF inh: inactive

Results for O=C(CN1CCOCC1)Nc1ccc(Cl)cc1 ?
esBAF inh: inactive; Vif inh: inactive; PvdQ acylase: inactive; Glyco luc inh: inactive; Wnt bcat act: inactive

What do the screens show for `CN(C)C(=O)C[C@H]1CC[C@@H]2[C@H](COc3ccc(NC(=O)c4ccc(F)c(F)c4)cc3C(=O)N2C)O1`?
esBAF inh: inactive

What do the screens show for `COc1ccc(NC(=O)Nc2ccc3c(c2)C(=O)N([C@H](C)CO)C[C@H](C)[C@@H](CN(C)C(=O)Nc2cccc4ccccc24)OCCCC[C@@H](C)O3)cc1`?
esBAF inh: inactive
